Experimental data from ChEMBL document CHEMBL1157539, “Thousands of chemical starting points for antimalarial lead identification” (Nature, 2010).

System: Plasmodium falciparum
Test: GSK_TCMDC: Inhibition of Plasmodium falciparum 3D7 in whole red blood cells, using parasite LDH activity as an index of growth. Test compounds present at 2uM
Format: functional

| Compound | Inhibition [%] |
| --- | --- |
| Oc1c(C(Nc2nc3ccccc3s2)c2ccc(OC(F)F)cc2)ccc2cccnc12 (stereo not given) | 92 |
| O=C(Nc1cc2cc(-c3ccc(CN4CCCCC4)cc3)ccc2n2cnnc12)NC1CCCC1 | 100 |
| CCn1cc(C=C2Oc3c(ccc(O)c3CN3CCCCC3)C2=O)c2ccccc21 | 100 |
| Cc1cccc2nc(-c3cccc(-c4cccc(NC(=O)c5ccc(=O)[nH]n5)c4)c3)[nH]c12 | 100 |
| CC(CN1CCN(C)CC1)C(=O)Nc1cccc(-c2cccc(-c3nc4ccccc4[nH]3)c2)c1 (stereo not given) | 88 |
| CS(=O)(=O)Nc1ccc2[nH]cc(C3CCN(CC(O)C4CCN(C(=O)/C=C/c5ccc(Cl)c(Cl)c5)CC4)CC3)c2c1.O=C(O)C(F)(F)F (stereo not given) | 100 |
| Cc1cc(-c2cccc(CNC3CCCC3)c2)ccc1S(=O)(=O)NCCN1CCCC1.O=C(O)C(F)(F)F | 81 |
| O=C(CCNc1ccnc(NCC2CCCCC2)n1)Nc1ccccc1.O=C(O)C(F)(F)F | 95 |
| CN1CCN(c2ccnc3ccc(NC(=O)Nc4ccc(-c5ccncc5)c(C#N)c4)cc23)CC1 | 100 |
| Cc1noc(C)c1-c1ccc2c(Nc3nccc4ccccc34)c(C(N)=O)cnc2c1 | 100 |
| COc1cc(Cc2cnc(N)nc2N)cc(OCCn2ccccc2=O)c1OC | 97 |
| O=C(/C=C/c1ccc(C(F)(F)F)cc1)NCCCCCN1CCN(C(=O)Nc2ccc(Cl)cc2)CC1 | 88 |
| CCCCCc1cnc2nc(N)nc(N)c2c1.O=S(=O)(O)CCO | 82 |
| Br.Oc1ccc(CCNCCCCCCNCCc2ccc(Br)cc2)cc1O | 99 |
| N#Cc1ccc(CN2CCCN(Cc3cccc(NC(=O)c4cc5ccccc5s4)c3)CC2)cc1.O=C(O)C(F)(F)F | 97 |
| CC(C(=O)NC1CCN(c2ccnc(Nc3ccc(F)cc3)n2)C1)c1ccc(Cl)cc1 (stereo not given) | 95 |
| COc1ccc2ncc(F)c(CCN3C4CCC3CC(NCc3ccc5c(c3)OCCO5)C4)c2n1.Cl (stereo not given) | 100 |
| COc1cccc2c(N/N=C/c3ccccc3[N+](=O)[O-])ccnc12 | 99 |
| CCC[C@@H]([C@@H](CC(C)C)C(=O)N[C@@H](CCCCNC(=O)c1ccccn1)C(=O)Nc1nccs1)N(O)C=O | 100 |
| C=C[C@H]1CN2CC[C@H]1C[C@H]2[C@H](O)c1ccnc2ccc(OC)cc12.O.O=S(=O)(O)O | 97 |

| Compound | Inhibition [%] |
| --- | --- |
| Cc1ccc2c(=NN=CC=Cc3ccccc3)cc(C)[nH]c2c1 | 92 |
| CN(c1ccc(NC(=O)Nc2cccc(Cl)c2)cc1)c1ccnc(N)n1.Cl | 100 |
| Cc1nc(NCCc2c[nH]cn2)cc(NCc2ccccc2)n1 | 100 |
| O=C(NC1CCN(Cc2ccccc2)CC1)c1ccc(-c2nc3cc(Cl)c(Cl)cc3[nH]2)s1 | 100 |
| CCCSc1nc2c(c(=O)n1CCc1ccccc1)C1(CCCC1)Cc1ccccc1-2 | 99 |
| COc1ccc(NC(=O)/C=C/c2ccccc2Cl)cc1OCCN1CCC(Cc2cc3ccccc3[nH]2)CC1.Cl | 92 |
| O=C(C=Cc1ccc(Cl)c(Cl)c1)NCCCCCN1CCCC(CCCNS(=O)(=O)c2cccc3cccnc23)C1 (stereo not given) | 96 |
| COc1ccc(NC(=O)N2CCCN(CCCCCNC(=O)/C=C/c3ccc(Cl)cc3)CC2)cc1Cl | 97 |
| CC(C)CCNC(=O)C1Cc2c([nH]c3ccc(Br)cc23)C2(CCN(CCc3ccccc3)CC2)N1 (stereo not given) | 100 |
| Oc1ccc(CN2CCC(N3CCN(CCc4ccccc4)CC3)C(O)C2)cc1Cl (stereo not given) | 100 |
| Cc1nc(C)c(-c2ccc(C(=O)c3ccc(Cl)cc3)cc2)c(O)c1Br | 97 |
| COc1ccc(-c2ccccc2OCCCNc2nc(NCCc3ccc(O)cc3)nc(N3CCNCC3)n2)cc1.O=C(O)C(F)(F)F | 99 |
| CCOc1ccccc1N1CCN(CCCNC(=O)/C(=C/C=C/c2cc3cc(Cl)c(Cl)cc3[nH]2)OC)CC1 | 98 |
| Cl.O=C(Nc1ccc(Cl)cc1)Nc1cccc(-c2cc(CNCCc3ccccc3)oc2-c2ccncc2)c1 | 100 |
| COc1ccc(-c2nc(NC(=O)Cc3coc4cc(OC)ccc34)sc2C)cc1 | 100 |
| CC(C)Oc1cc2c(cc1NS(=O)(=O)c1ccc(-c3ccc(Cl)s3)cc1F)CCN(C)CC2.Cl | 99 |
| CCC(C)NC(=O)CN1CN(c2ccccc2)C2(CCN(C(=O)c3ccc(C(C)(C)C)cc3)CC2)C1=O (stereo not given) | 100 |
| COc1ccc2ccccc2c1CCCCN1CCN(CC(c2ccc(F)cc2)N2CCC(N3CCCC3)CC2)CC1.O=C(O)C(F)(F)F (stereo not given) | 99 |
| O=C(Nc1ccc(N2CCCN(Cc3cccc(F)c3)CC2)cc1)c1ccccc1.O=C(O)C(F)(F)F | 95 |
| O=C(C=Cc1ccc(Cl)c(Cl)c1)NCCCCCN1CCCC(CCCNC(=O)c2sc3ccccc3c2Cl)C1 (stereo not given) | 88 |
